Measurements taken from PubChem BioAssay (NCI).
The panel holds about 83,000 compounds, 20% with a hit somewhere; the sample as a whole holds those more often.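 Each cell line was grown in a 96-well plate and treated with one concentration of compound for 48 hours. Values below 10 were considered active.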

Experiments:
Test in all cases: NCI-60 one-dose screen, 48 h (100 = growth as untreated, 0 = no growth, -100 = all killed)
Details in all cases: 10 µM
NCI-H23 lung = system: NCI-H23 lung
NCI-H226 lung = system: NCI-H226 lung
NCI-H322M lung = system: NCI-H322M lung
HOP-62 NSCLC = system: HOP-62 NSCLC
NCI-H460 lung = system: NCI-H460 lung
HOP-92 NSCLC = system: HOP-92 NSCLC
NCI-H522 lung = system: NCI-H522 lung
A549/ATCC NSCLC = system: A549/ATCC NSCLC
786-0 renal = system: 786-0 renal
DU-145 prostate = system: DU-145 prostate
K-562 leukemia = system: K-562 leukemia
MDA-MB-231 breast = system: MDA-MB-231 breast
RXF 393 renal = system: RXF 393 renal
SF-268 CNS = system: SF-268 CNS
SF-295 CNS = system: SF-295 CNS
SF-539 CNS = system: SF-539 CNS
UACC-257 melanoma = system: UACC-257 melanoma
M14 melanoma = system: M14 melanoma
COLO 205 colon = system: COLO 205 colon
MALME-3M melanoma = system: MALME-3M melanoma

Measured: growth

CCCC(=O)Nc1ccc2c(c1)CN1C(=O)c3ccccc3C1=N2
inactive: NCI-H23 lung 106% | NCI-H226 lung 100% | NCI-H322M lung 99.1% | HOP-62 NSCLC 104% | NCI-H460 lung 103% | HOP-92 NSCLC 95.3% | NCI-H522 lung 106% | A549/ATCC NSCLC 90% | 786-0 renal 99.2% | DU-145 prostate 101% | K-562 leukemia 102% | MDA-MB-231 breast 103% | RXF 393 renal 109% | SF-268 CNS 101% | SF-295 CNS 86.7% | SF-539 CNS 89.6% | UACC-257 melanoma 102% | M14 melanoma 113%

CCOC(=O)C(C#N)Cc1ccccc1 (configuration not stated)
inactive: NCI-H23 lung 105% | NCI-H226 lung 112% | NCI-H322M lung 116% | HOP-62 NSCLC 116% | NCI-H460 lung 117% | HOP-92 NSCLC 101% | NCI-H522 lung 111% | A549/ATCC NSCLC 109% | 786-0 renal 109% | COLO 205 colon 123% | K-562 leukemia 125% | MALME-3M melanoma 136% | RXF 393 renal 124% | SF-268 CNS 113% | SF-295 CNS 104% | SF-539 CNS 114% | UACC-257 melanoma 117% | M14 melanoma 108%

Cc1ccc(/C=C2\SC(=S)N(c3ccc(F)cc3)C2=O)o1
inactive: NCI-H23 lung 88.3% | NCI-H226 lung 72.4% | NCI-H322M lung 90.2% | HOP-62 NSCLC 83.1% | NCI-H460 lung 33.7% | HOP-92 NSCLC 87.6% | NCI-H522 lung 70.6% | A549/ATCC NSCLC 87.5% | 786-0 renal 40.2% | COLO 205 colon 92.4% | DU-145 prostate 95.5% | K-562 leukemia 77.8% | MALME-3M melanoma 77% | RXF 393 renal 75% | SF-295 CNS 73% | SF-539 CNS 73.9% | UACC-257 melanoma 102% | M14 melanoma 87.5%

CN(C)CCC(=O)c1ccc(O)cc1
inactive: NCI-H23 lung 97% | NCI-H226 lung 99% | NCI-H322M lung 106% | HOP-62 NSCLC 107% | NCI-H460 lung 103% | HOP-92 NSCLC 98.5% | NCI-H522 lung 102% | A549/ATCC NSCLC 103% | 786-0 renal 108% | DU-145 prostate 104% | K-562 leukemia 104% | MALME-3M melanoma 108% | RXF 393 renal 112% | SF-268 CNS 95.5% | SF-295 CNS 106% | SF-539 CNS 104% | UACC-257 melanoma 105% | M14 melanoma 104%

c1ccc(/C(=N\N=C(/c2ccccc2)c2cccs2)c2cccs2)cc1
inactive: NCI-H23 lung 97.3% | NCI-H226 lung 89.3% | NCI-H322M lung 83.1% | HOP-62 NSCLC 102% | NCI-H460 lung 105% | HOP-92 NSCLC 92% | NCI-H522 lung 83.1% | A549/ATCC NSCLC 105% | 786-0 renal 84.8% | COLO 205 colon 99.3% | DU-145 prostate 105% | K-562 leukemia 83.6% | RXF 393 renal 108% | SF-268 CNS 97% | SF-295 CNS 95.8% | SF-539 CNS 111% | UACC-257 melanoma 106% | M14 melanoma 101%

CNC(=S)NC(C)(C)C
inactive: NCI-H23 lung 104% | NCI-H226 lung 102% | NCI-H322M lung 98.4% | HOP-62 NSCLC 101% | NCI-H460 lung 113% | HOP-92 NSCLC 83.1% | NCI-H522 lung 98% | A549/ATCC NSCLC 98.3% | 786-0 renal 101% | COLO 205 colon 119% | DU-145 prostate 108% | K-562 leukemia 103% | MALME-3M melanoma 97.1% | RXF 393 renal 112% | SF-295 CNS 104% | SF-539 CNS 99.9% | UACC-257 melanoma 92.7% | M14 melanoma 98.8%

CC(C)COC(=O)COC(=O)OCCOCCOC(=O)OCC(=O)OCC(C)C
inactive: NCI-H23 lung 100% | NCI-H226 lung 100% | NCI-H322M lung 118% | HOP-62 NSCLC 98.1% | NCI-H460 lung 114% | HOP-92 NSCLC 95.7% | NCI-H522 lung 95.9% | A549/ATCC NSCLC 109% | 786-0 renal 103% | DU-145 prostate 95.3% | MALME-3M melanoma 104% | MDA-MB-231 breast 113% | RXF 393 renal 103% | SF-268 CNS 93.5% | SF-295 CNS 115% | SF-539 CNS 80.5% | UACC-257 melanoma 103%

Cc1ccc(N)cc1[N+](=O)[O-]
inactive: NCI-H23 lung 97.1% | NCI-H226 lung 114% | NCI-H322M lung 129% | HOP-62 NSCLC 99.5% | NCI-H460 lung 109% | HOP-92 NSCLC 90% | NCI-H522 lung 94.5% | A549/ATCC NSCLC 100% | 786-0 renal 108% | COLO 205 colon 110% | DU-145 prostate 115% | K-562 leukemia 108% | MDA-MB-231 breast 122% | RXF 393 renal 114% | SF-268 CNS 114% | SF-295 CNS 105% | SF-539 CNS 113% | UACC-257 melanoma 98.7% | M14 melanoma 99.8%

CC(=O)Oc1ccc(Br)cc1C(=O)O
inactive: NCI-H23 lung 98.6% | NCI-H226 lung 99% | NCI-H322M lung 101% | HOP-62 NSCLC 86.9% | NCI-H460 lung 106% | HOP-92 NSCLC 97.8% | NCI-H522 lung 91.4% | A549/ATCC NSCLC 103% | 786-0 renal 97.4% | DU-145 prostate 120% | K-562 leukemia 109% | MALME-3M melanoma 98.2% | MDA-MB-231 breast 118% | RXF 393 renal 98.8% | SF-268 CNS 106% | SF-295 CNS 109% | SF-539 CNS 93.2% | UACC-257 melanoma 101%
